# Source: PubChem (Johns Hopkins Ion Channel Center)
# TMEM16A inh: TMEM16A chloride channel inhibitors, primary screen, cell-based, HTS. Anoctamin-1 (Mus musculus), Q8BHY3. normalized B-score (activity score, 25-100; higher = stronger inhibition) at 10 µM. HEK293 TMEM16A/YFP iodide influx fluorescence, ionomycin. actives 1.2% (n = 310,000);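 active = ratio plate-corrected score three or more library SD toward inhibition, starting fluorescence score within five deviations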;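 note: score derived from kinetic fluorescence span divided by baseline fluorescence per well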
# CHT allo act: CHT positive allosteric modulators, primary screen, cell-based, membrane potential dye, choline EC20. CHT-expressing cells; stronger effect = higher value; LV-AA mutant CHT in HEK293 cells. High affinity choline transporter 1 (Homo sapiens), Q9GZV3. actives 0.49% (n = 310,000). B-score at 10 µM. AID 488977, 2010;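 active = initial fluorescence not abnormally high and integrated response B-score, plate-corrected, over 3 SD above library mean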
# Target sequence (Q9GZV3 whole entry, looked up): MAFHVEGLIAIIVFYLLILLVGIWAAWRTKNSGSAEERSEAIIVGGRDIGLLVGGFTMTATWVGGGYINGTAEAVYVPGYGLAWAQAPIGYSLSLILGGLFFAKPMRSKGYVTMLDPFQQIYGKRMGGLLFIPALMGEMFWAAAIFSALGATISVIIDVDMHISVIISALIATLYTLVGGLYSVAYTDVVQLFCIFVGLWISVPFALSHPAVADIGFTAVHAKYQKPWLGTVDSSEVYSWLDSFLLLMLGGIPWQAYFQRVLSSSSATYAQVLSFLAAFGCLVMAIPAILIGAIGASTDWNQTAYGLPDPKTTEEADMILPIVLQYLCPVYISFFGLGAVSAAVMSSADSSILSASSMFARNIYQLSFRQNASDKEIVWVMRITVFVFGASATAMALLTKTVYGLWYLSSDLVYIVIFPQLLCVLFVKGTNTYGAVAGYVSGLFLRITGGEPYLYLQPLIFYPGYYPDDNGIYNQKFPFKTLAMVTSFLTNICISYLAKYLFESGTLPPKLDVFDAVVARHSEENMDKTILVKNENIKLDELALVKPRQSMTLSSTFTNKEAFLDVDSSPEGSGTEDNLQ
# ANO1 activ: TMEM16A chloride channel activators or potentiators, primary screen, cell-based, HTS; Anoctamin-1 (Mus musculus), Q8BHY3; HEK293 TMEM16A/YFP-H148Q/I152L, iodide quench fluorescence; stronger effect = lower value; B-score at 10 µM; actives 0.3% (n = 340,000); AID 623877, 2012;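 active = fluorescence-ratio B-score plate-corrected deviation score at least 3 library SD below zero, with starting fluorescence score within 5 deviations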;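 note: channel opened by trigger with iodide after compound preincubation; score built on the fluorescence ratio of max minus min over baseline; more negative score means more quench and so TMEM16A activation or potentiation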
# CHT block: inhibitors of human choline transporter CHT | High affinity choline transporter 1 (Homo sapiens), Q9GZV3 | CHT-expressing cells, membrane potential dye, choline response; stronger effect = lower value | B-score at 10 µM | actives 0.86% (n = 310,000);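 active = B-score over 3 SD under the library average, and starting fluorescence ratio not unusually high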;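 note: choline stimulus applied at its EC90 after an EC20 pre-addition; B-score computed on integrated fluorescence ratio after choline addition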
# TMEM16A reconf: TMEM16A chloride channel inhibitors, confirmation, cell-based, re-confirmation; shares compounds with TMEM16A inh; HEK293 TMEM16A/YFP-H148Q, iodide quench fluorescence; ionomycin added to raise cell calcium; inhibition, % at 10 µM; actives 39% (n = 2,300);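 active = mean duplicate percent inhibition, scaled so buffer wells are 0 and the reference blocker 100, over three buffer SD above buffer mean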
# TMEM16A Ca cntr: calcium mobilization in TMEM16A/YFP HEK293 cells, confirmation, counter-screen for TMEM16A inhibitor project. shares compounds with TMEM16A inh. Fluo4 calcium mobilization. calcium response (% of ionomycin), % at 10 µM. actives 2% (n = 2,300);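 active = duplicate-averaged calcium signal over 20% of the ionomycin maximum, relative to buffer baseline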;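 note: each well's signal is peak minus trough fluorescence divided by its pre-addition baseline; 0% = buffer wells and 100% = ionomycin wells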
# Parental YFP cnt: iodide YFP quench changes in parental YFP-HEK293, counter-screen for TMEM16A inhibitor project, cell-based. shares compounds with TMEM16A inh. ionomycin. YFP ratio F(max-min)/F0 at 10 µM. 2,300 tested, under 10 active. AID 652233, 2013;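 active = yellow fluorescent protein signal ratio exceeding the buffer control mean by over 5 SD of those controls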;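 note: ratio is mean of duplicate wells from kinetic YFP trace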
# ClC-1 rat inh: ClC-1 chloride channel inhibition, selectivity assay for TMEM16A inhibitor project, cell-based, voltage-dependent ClC-1; 2,300 tested, under 10 active; CHO ClC-1-YFP, iodide influx fluorescence quench; iodide control reads 0, buffer control 100; ratio percent, % at 10 µM; shares compounds with TMEM16A inh;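 active = duplicate-mean ratio percent above the mean of iodide-only control wells, which defines zero, plus 5 of their SD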;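 note: higher percent means stronger block of ClC-1 iodide influx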
# Numbers without * were called inactive; i = inactive; · = no result given. The list is not random: actives were taken first. Their share in the collection is about 2.4%.
SMILES,TMEM16A inh,CHT allo act,ANO1 activ,CHT block,TMEM16A reconf,TMEM16A Ca cntr,Parental YFP cnt,ClC-1 rat inh
Cc1cccc(Oc2cnn(C(C)(C)C)c(=O)c2Cl)c1,25*,i,i,i,i,i,-0.942,-16.5
CCOC(=O)c1ccc(N=C2SC(C(=O)NCCc3ccccc3)CC(=O)N2C)cc1 (configuration not stated),i,i,i,i,·,·,·,·
CC(=O)Nc1ccc(S(=O)(=O)N2CCN(CCCOc3ccccc3Cl)CC2)cc1,25*,i,i,i,i,i,-1.1,-5.5
CCOC(=O)C1CCN(CCC(=O)Nc2ccccc2)CC1,i,i,i,i,·,·,·,·
CC1CCCCN1S(=O)(=O)c1ccc(C(=O)Nc2nnc(-c3ccccc3Cl)o2)cc1 (configuration not stated),i,i,i,i,·,·,·,·
Oc1ccccc1/C=N/NC(=S)NCCc1ccccc1,i,i,i,i,·,·,·,·
COc1ccc(C2(O)CCN(CC(=O)Nc3nc(-c4ccccc4)cs3)CC2)cc1,25*,i,i,i,35.5%*,i,-0.813,-29.0
O=C(COC(=O)CCNS(=O)(=O)c1cccc(C(F)(F)F)c1)NC(=O)NC1CCCCC1,25*,i,i,i,24.0%*,i,-1.27,-10.5
CCOc1ccccc1C(=O)N1CCC(n2nnc3cc(C(F)(F)F)ccc32)CC1,i,i,i,i,·,·,·,·
O=S(=O)(c1ccc2c(c1)OCCO2)N1CCC(O)(c2ccc(Cl)cc2)CC1,100*,i,i,i,i,i,-1.05,-0.5
CCN(C(=O)Cc1c(C(=O)O)[nH]c2ccccc12)c1cc(OC)ccc1OC,100*,i,i,i,i,i,-1.07,-4.5
COc1ccc(CN2CCN(CC(=O)Nc3ccccc3C(=O)NC3CC3)CC2)cc1F,·,·,i,·,·,·,·,·
CC12CCC(=O)C=C1CCC1C2CCC2(C)C1CC[C@]2(O)C(=O)CO (some centres not stated),i,i,i,i,·,·,·,·
CCOc1cc(C#N)ccc1OCC(=O)NNC(=O)CC1CCS(=O)(=O)C1 (configuration not stated),·,·,i,·,·,·,·,·
CC(=O)n1cc(/C=N/NC(=O)c2ccc([N+](=O)[O-])cc2)c2ccccc21,i,i,i,i,·,·,·,·
COc1ccc(NC(=O)CCOc2ccccc2C)cc1S(=O)(=O)N1CCCCC1,25*,i,i,i,i,i,-0.951,-6.5
CC(=O)c1ccccc1NC(=O)c1ccc2c(c1)NC(=O)C(C)S2 (configuration not stated),i,i,i,i,·,·,·,·
Cc1cccc(C)c1NC(=S)Nc1ccc(F)cc1,i,i,i,i,·,·,·,·
O=C(Nn1nnnc1Nc1ccccc1)C12CC3CC(CC(C3)C1)C2,25*,i,i,i,i,i,-0.8,-5.5
O=C(O)Cn1cnc2sc3c(c2c1=O)CCCC3,i,i,i,i,·,·,·,·
CC1CC(C)CN(c2cc(=O)n(Cc3ccc(F)cc3)c(=O)[nH]2)C1 (configuration not stated),100*,i,i,i,i,i,-1,-5.0
CC(=O)CCC1CC(c2ccc(Cl)cc2)=NO1 (configuration not stated),i,i,i,i,·,·,·,·
CCOC(=O)c1c(C)oc2ccc(O)c(CN(C)C)c12,i,i,i,i,·,·,·,·
CC1(C)c2cc(O)ccc2OC1N1CCOCC1 (configuration not stated),25*,i,i,i,i,i,-1,-13.0
